High-throughput results: PubChem BioAssay, several laboratories
Gli-Sufu block: blocks Gli-Sufu signaling in a luciferase reporter; Sufu-KO-LIGHT fibroblasts, Gli luciferase reporter luminescence; inhibition, % at 5 µM; 340,000 tested, 0.74% active; AID 588413;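 active means inhibition above about 55%, limit read from the data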;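 further: 0% = DMSO-treated cells and 100% = wells with medium but no cells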
697 NFkB inh: lowers PMA/ionomycin-induced NF-kB signal in 697 B cells; inhibition, % at 4 µM; 330,000 tested, 0.33% active; 697 B-cell NF-kB luciferase reporter, 16 h; in the data active means inhibition above about 35%
Mdm2-MdmX inh: human Mdm2/MdmX binding inhibition; O15151+Q00987; SaOS-2 split-luciferase Mdm2/MdmX complementation, luminescence; inhibition, % at 8 µM; 330,000 tested, 3% active;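 active means inhibition of at least 50% at 8 µM in the primary screen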
Jurkat NFkB inh: lowers PMA/ionomycin-induced NF-kB signal in Jurkat cells; PMA/ionomycin-induced NF-kB luciferase reporter, luminescence; inhibition, % at 4 µM; 330,000 tested, 0.53% active; AID 435003; in the data active means inhibition above about 50%
aSyn UTR inh: MLPCN primary screen, SNCA 5' untranslated region; AID 1813; alpha-synuclein 5'UTR reporter, inhibitor activity; inhibition, % (tested at 7.5 µM); 300,000 tested, 0.82% active; in the data active means inhibition above about 60%;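 further: H4 neuroglioblastoma cells stably carrying SNCA 5'UTR luciferase fusion; 0% = DMSO wells and 100% = positive control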
KLF5 inh: kruppel-like factor 5 inhibition | inhibition, % at 5 µM | DLD-1 KLF5 promoter-luciferase reporter, luminescence | AID 1700 | 290,000 tested, 0.23% active;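 active means inhibition above a per-plate limit of that plate's mean compound inhibition plus 3 SD, cut at about 60% in these data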;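 further: 0% = DMSO wells and 100% = LY294002 at 200 µM; higher means less KLF5 promoter-driven luciferase light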
KLF5 confirm: confirmation of KLF5 inhibitors. shares compounds with KLF5 inh. DLD-1 KLF5 promoter firefly luciferase reporter, luminescence. inhibition, % at 4 µM. 610 tested, 79% active. AID 1834;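 active means inhibition above a set limit taken from the earlier primary screen, cut at about 63% in these data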;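 further: 0% = DMSO wells and 100% = LY294002 at 200 µM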
IEC-6 tox: counter-screen for KLF5 inhibitors: cytotoxicity in rat IEC-6 cells; shares compounds with KLF5 inh; IEC-6 rat intestinal cells, viability luminescence; inhibition, % at 4 µM; 610 tested, 56% active; AID 1905; in the data active means inhibition above about 23%;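 further: cells exposed to compounds for 48 hours before viability read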
Jurkat NFkB conf: lowers PMA/ionomycin-induced NF-kB signal in Jurkat cells | shares compounds with Jurkat NFkB inh | Jurkat NF-kB luciferase, 16 h | inhibition, % at 4 µM | 2,700 tested, 27% active;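 active means inhibition reaching about 45% at 4 µM in either replicate, limit read from the data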;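 further: plate controls were PMA/ionomycin stimulated DMSO wells for no effect and unstimulated DMSO wells for full effect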
697 NFkB conf: lowers PMA/ionomycin-induced NF-kB signal in 697 B cells; shares compounds with 697 NFkB inh; 697 B-cell NF-kB luciferase, 16 h; inhibition, % at 4 µM; 2,000 tested, 35% active; AID 449746; in the data active means inhibition mostly above about 28%, no sharp cut-off; inactive means mostly below about 22%
Mdm2-MdmX conf: confirmation of human Mdm2/MdmX interaction inhibitors. Mdm2-MdmX binding, luminescent assay. inhibition, % at 8 µM. 10,000 tested, 55% active. shares compounds with Mdm2-MdmX inh; in the data active means inhibition above about 40%
FLuc counter: full-length luciferase inhibition in Mdm2/MdmX counter-screen; shares compounds with Mdm2-MdmX inh; SaOS-2 full-length luciferase counterscreen, luminescence; inhibition, % at 8 µM; 6,200 tested, 77% active; AID 504607;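 active means mean inhibition at 8 µM reaching about 37%, which flags the compound as non-specific, limit read from the data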;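 further: p53-null SaOS-2 cells with luciferase driven by a doxycycline-inducible promoter; compound on cells about two nights before reading with doxycycline added after day one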
Gli-Sufu confirm: confirmation of Gli-SUFU pathway antagonists; inhibition, % at 5 µM; Sufu-KO-LIGHT cells, Gli luciferase reporter, luminescence; 2,500 tested, 40% active; shares compounds with Gli-Sufu block; AID 602428;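 active means mean inhibition at 5 µM reaching about 45%, limit read from the data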;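 further: plate controls were DMSO-treated cells for no effect and wells lacking cells for full effect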
Gli cytotox: counter-screen for Gli-SUFU antagonists: cytotoxicity | shares compounds with Gli-Sufu block | Sufu-KO-LIGHT cells cytotoxicity, ATP luminescence | cytotoxicity, % at 5 µM | 2,500 tested, 32% active | AID 651994;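 active means mean cytotoxicity at 5 µM above about 25%, limit read from the data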;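 further: cells exposed to compound overnight for roughly 16 to 18 hours; plate controls were DMSO wells with cells for no effect and medium without cells for full effect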
Wnt3a counter: Wnt3a reporter inhibition counter-screen | shares compounds with Gli-Sufu block | Wnt-LIGHT cells, Wnt3a-driven luciferase reporter, luminescence | inhibition, % at 6.25 µM | 2,500 tested, 20% active;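 active means mean inhibition above about 25%, limit read from the data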
* marks the source's active call; other numbers are inactive results. Only some compounds are listed: those with a hit (about 4.1% of all), similar ones and a draw of the others.

How did Cc1ccc(NC(=O)CSc2ccc(Br)cc2)cc1S(=O)(=O)N1CCOCC1 do in these assays?
Gli-Sufu block: 2.5; 697 NFkB inh: -7.4; Mdm2-MdmX inh: 8.3; Jurkat NFkB inh: 11.2; aSyn UTR inh: -8.3

What do the screens show for `O=C(Cc1ccc(N2CCNC2=O)cc1)N1CCCC(Nc2cccc(F)c2)C1` (stereo not given)?
Gli-Sufu block: 53.0; 697 NFkB inh: -53.5; Mdm2-MdmX inh: 59.7*; Jurkat NFkB inh: 58.6*; aSyn UTR inh: 63.8*; KLF5 inh: 69.9*; KLF5 confirm: 71.2*; IEC-6 tox: 47.3*; Jurkat NFkB conf: 14.4; Mdm2-MdmX conf: 59.5*; FLuc counter: 62.0*; Gli-Sufu confirm: 16.8; Gli cytotox: 40.8*; Wnt3a counter: -47.6

How did Cc1cc(C(=O)CN2C(=O)c3ccccc3S2(=O)=O)c(C)n1CC1CCCO1 (stereo not given) do in these assays?
Gli-Sufu block: 83.0*; 697 NFkB inh: 44.5*; Mdm2-MdmX inh: 53.7*; Jurkat NFkB inh: 78.8*; aSyn UTR inh: 110.8*; KLF5 inh: 82.5*; KLF5 confirm: 103.7*; IEC-6 tox: 16.6; Jurkat NFkB conf: 21.8; 697 NFkB conf: 8.2; Mdm2-MdmX conf: 37.0; FLuc counter: 8.8; Gli-Sufu confirm: 82.2*; Gli cytotox: 54.4*; Wnt3a counter: 98.6*

What do the screens show for `CC(C)(C)C(=O)Nc1cc2nn(-c3ccccc3)nc2cc1Cl`?
Gli-Sufu block: 80.5*; KLF5 inh: 83.1*; KLF5 confirm: 92.8*; IEC-6 tox: 8.8; Gli-Sufu confirm: 86.8*; Gli cytotox: 83.0*; Wnt3a counter: 104.5*

Results for O=C(O)c1ccc(N/N=C/c2ccc(-c3ccccc3Cl)o2)cc1 ?
Gli-Sufu block: -55.9; 697 NFkB inh: -250.3; Mdm2-MdmX inh: -124.2; Jurkat NFkB inh: -102.8; aSyn UTR inh: -64.5; KLF5 inh: -82.8; 697 NFkB conf: -106.8

Results for COc1ccc(C(=O)CN2C(=O)c3ccccc3S2(=O)=O)cc1 ?
Gli-Sufu block: 88.3*; 697 NFkB inh: 56.4*; Mdm2-MdmX inh: 93.6*; Jurkat NFkB inh: 73.3*; aSyn UTR inh: 101.3*; KLF5 inh: 72.0*; KLF5 confirm: 55.8; IEC-6 tox: -4.0; Jurkat NFkB conf: 58.1*; 697 NFkB conf: 59.8*; Mdm2-MdmX conf: 95.4*; FLuc counter: 25.5; Gli-Sufu confirm: 93.4*; Gli cytotox: 38.3*; Wnt3a counter: 101.7*
